Rows were chosen to be rich in hits. Some 21% of all compounds tested hit in one or more screens of this group.
DRD3 agonist – qHTS of D3 Dopamine Receptor Agonist: qHTS | 410,000 tested, 0.58% active | D(3) dopamine receptor (Homo sapiens), P35462 | AID 652048, 2013 | D3R DiscoveRx beta-arrestin cells, luminescence, 90 min | max activation, %; in the data active = max activation above about 30%; note: 0% is about no effect
Target sequence (P35462 whole entry, looked up): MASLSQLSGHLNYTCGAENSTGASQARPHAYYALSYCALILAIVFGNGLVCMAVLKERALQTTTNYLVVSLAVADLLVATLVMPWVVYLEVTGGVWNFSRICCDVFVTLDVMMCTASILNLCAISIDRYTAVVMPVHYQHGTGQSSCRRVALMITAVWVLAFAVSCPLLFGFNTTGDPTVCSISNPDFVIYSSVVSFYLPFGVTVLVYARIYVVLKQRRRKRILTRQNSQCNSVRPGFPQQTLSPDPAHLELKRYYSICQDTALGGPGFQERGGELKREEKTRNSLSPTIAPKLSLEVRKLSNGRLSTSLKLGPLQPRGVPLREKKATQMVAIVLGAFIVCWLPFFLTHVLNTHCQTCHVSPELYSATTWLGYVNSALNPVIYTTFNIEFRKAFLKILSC
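Agonist mode: compounds and dopamine controls were applied to plated cells for 90 min at 37 degrees C after an overnight attachment at 1500 cells/well. Luminescent read-out followed 30 - 60 minutes at room temperature with DiscoveRx detection reagent.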
TDP1 cell CPT – qHTS for Inhibitors of human tyrosyl-DNA phosphodiesterase 1 (TDP1): qHTS in cells in presence of CPT. chicken DT40 Tdp1-/-;hTDP1 cells + 20 nM CPT, ATP luminescence, 48 h. Potency, µM (titrated, usually from 46.2 µM), inactives show at the top dose activity change, negative = growth inhibition, actives largely listed as inhibitors. 420,000 tested, 12% active. AID 686979, 2013; note: potency is the fitted concentration of half-maximal effect; % is set by controls: 0 for no effect and ±100 for the full control effect; nearly all actives have a fitted effect of over 55% in size
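Chicken DT40 Tdp1-/- cells stably complemented with human TDP1 were seeded at 400 cells/well in medium containing 20 nM camptothecin, exposed to pin-transferred compounds, and grown at 37 °C for at least 48 hr. Viability was read as ATP luminescence.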
ClpP mod – qHTS Assay for Activators of ClpP; purified B. subtilis ClpP, FRET peptide cleavage, 20 min; 340,000 tested, 1.9% active; ATP-dependent Clp protease proteolytic subunit (Bacillus subtilis (strain 168)), P80244; Potency, µM (titrated, usually from 57.5 µM), for the others: at the highest dose activity change, negative = active; active = well fitted falling curve with a large enough effect; inconclusive = small, poorly fitted or top-dose-only effect; inactive = no such curve, though single readings can be large or run the other way; note: potency is the fitted concentration of half-maximal effect; the source files actives as falling curves though it sought activators and does not explain the sign; nearly all actives have a fitted effect of over 65% in size
Target sequence (P80244 whole entry, looked up): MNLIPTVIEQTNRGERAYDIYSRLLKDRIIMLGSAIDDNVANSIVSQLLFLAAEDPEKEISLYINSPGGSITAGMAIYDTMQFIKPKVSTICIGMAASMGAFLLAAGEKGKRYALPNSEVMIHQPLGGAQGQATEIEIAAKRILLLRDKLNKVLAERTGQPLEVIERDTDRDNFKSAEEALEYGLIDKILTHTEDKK
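Purified B. subtilis ClpP, 10 microg/mL final in Tris/HCl pH8 with KCl, BSA, glycerol and Tween-20, cleaved an Abz/nitrotyrosine-quenched decapeptide. Fluorescence (ex 320, em 430) was read at 0 and 20 min at room temperature. Delta was normalized to 5.8 microM ADEP and DMSO/no-enzyme controls.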
TDP1 cell noCPT – qHTS for Inhibitors of human tyrosyl-DNA phosphodiesterase 1 (TDP1): qHTS in cells in absence of CPT. AID 686978, 2013. Potency, µM (series often up to 46.2 µM), for inactives: at the top dose activity change, negative = growth inhibition, usual class: inhibitors. DT40 Tdp1-/- hTDP1 cells, no CPT, ATP luminescence, 48 h. 420,000 tested, 15% active; note: potency is the fitted concentration of half-maximal effect; % is set by controls: 0 for no effect and ±100 for the full control effect; nearly all actives have a fitted effect of over 55% in size
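Growth kinetics read by CellTiter-Glo luminescence after ≥48 hr at 37 °C. Cells: DT40 Tdp1-/- stably carrying human TDP1, 400 per well, compound exposure in the absence of CPT (DMSO vehicle).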
DRD3 antagonist – qHTS of D3 Dopamine Receptor Antagonist: qHTS | D3R cells, DiscoveRx beta-arrestin luminescence, antagonist mode; stronger effect = lower value | 360,000 tested, 2.5% active | max response, negative = inhibition, % | D(3) dopamine receptor (Homo sapiens), P35462; in the data active = max response below about -50%; inconclusive = no clear call, values can overlap the other calls; note: % is set by controls: 0 for no effect and ±100 for the full control effect
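Cells plated overnight at 1500 cells/well, then exposed to library compounds with dopamine controls for 90 minutes at 37 degrees C. DiscoveRx reagent added for 30–60 minutes at room temperature; luminescence read, quantitative HTS format.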
IL-1B inflam inh – qHTS for Inhibitors of Inflammasome Signaling: IL-1-beta AlphaLISA Primary Screen. THP-1 LPS/ATP IL-1B secretion, AlphaLISA, 16 h; stronger effect = lower value. activity change, % at 57.5 µM. 360,000 tested, 4.7% active; in the data active = activity change below about -50%; inconclusive = mostly about -30% to -49%; note: % is set by controls: 0 for no effect and ±100 for the full control effect
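Secreted IL-1B measured by AlphaLISA bead assay after 16 h compound exposure of THP-1 cells; compounds (final up to 57.5 uM) added 1 h before LPS (250 ng/mL) and ATP (1.25 mM) stimulation; lower signal means less secretion.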
* = called active by the depositor. Unless noted, calls come from the whole dose curve; as a rule, active = well fitted inhibition curve with a large enough effect; inconclusive = small, poorly fitted or top-dose-only effect; inactive = flat fitted curve, though single readings scatter.

Screening Cc1nc(SCC(=O)N2CCN(C(=O)c3cccs3)CC2)c2c(C)c(C)sc2n1 returned DRD3 agonist 23, TDP1 cell CPT 26µM*, ClpP mod -1%, TDP1 cell noCPT 16µM*, DRD3 antagonist 0 and IL-1B inflam inh -4.
For O=C(CN1CCN(Cc2ccc(Cl)cc2)C1=O)NCCCN1CCOCC1 the results were DRD3 agonist -1, TDP1 cell CPT -6%, ClpP mod 2%, TDP1 cell noCPT -2%, DRD3 antagonist 0 and IL-1B inflam inh -1.
`O=C(OCC(=O)N1CCOCC1)c1cc2ccccc2oc1=O` gave DRD3 agonist 10, TDP1 cell CPT -16%, ClpP mod 4%, TDP1 cell noCPT 8%, DRD3 antagonist -1 and IL-1B inflam inh -15.
Fc1ccc(-c2nc(-c3cccs3)no2)cc1 was read as DRD3 agonist -4, TDP1 cell CPT -15%, ClpP mod 1%, TDP1 cell noCPT 14%, DRD3 antagonist 2 and IL-1B inflam inh 0.
Screening Cc1cccc(-c2noc(CN(C(=O)C(c3ccccc3)c3ccccc3)C(C)C)n2)c1 returned DRD3 agonist 6, TDP1 cell CPT inconclusive, ClpP mod 0%, TDP1 cell noCPT 16µM*, DRD3 antagonist -8 and IL-1B inflam inh -16.
`CCN(Cc1ccccc1)Cc1c(O)ccc2c(=O)c(-c3ccccc3Cl)coc12` gave DRD3 agonist 0, TDP1 cell CPT 0%, ClpP mod inconclusive and TDP1 cell noCPT -10%.
CCN(CC)CCOC(=O)CCc1cccc2ccccc12 was read as DRD3 agonist 1, TDP1 cell CPT 0%, ClpP mod 1%, TDP1 cell noCPT 1%, DRD3 antagonist -66* and IL-1B inflam inh 0.
O=C(NCCCN1CCC(Cc2ccccc2)CC1)C1CC(=O)N(C2CCCCCC2)C1 (configuration not stated) was read as DRD3 agonist -5, TDP1 cell CPT inconclusive, ClpP mod -4%, TDP1 cell noCPT 26µM*, DRD3 antagonist inconclusive and IL-1B inflam inh 0.
O=C(c1ccco1)N1CCN(CCCCN2C(=O)c3ccccc3C2=O)CC1 was read as DRD3 agonist 57*, TDP1 cell CPT -15%, ClpP mod 0%, TDP1 cell noCPT -2%, DRD3 antagonist -10 and IL-1B inflam inh -69*.
Screening CCOC(=O)c1cc(-c2ccccc2)sc1NC(=O)C(C)N1C(=O)NC(C)(c2ccc(Cl)cc2)C1=O (configuration not stated) returned DRD3 agonist -1, TDP1 cell CPT 1%, ClpP mod inconclusive, TDP1 cell noCPT -15%, DRD3 antagonist 17 and IL-1B inflam inh -53*.
Screening O=C(CSc1ccc2ccccc2n1)Nc1ccc(N2CCOCC2)cc1 returned DRD3 agonist 0, TDP1 cell CPT 22%, TDP1 cell noCPT -12%, DRD3 antagonist 3 and IL-1B inflam inh 18.
`CC(C)(C)c1ccc(CC(=O)N2CCC2(C)C(=O)Nc2cccc3cccnc23)cc1` (configuration not stated) gave DRD3 agonist 0, TDP1 cell CPT inconclusive, ClpP mod -12%, TDP1 cell noCPT 23µM*, DRD3 antagonist -20 and IL-1B inflam inh -4.
c1ccc(-c2noc(-c3ccncc3)n2)nc1 was read as DRD3 agonist 9, TDP1 cell CPT inconclusive, ClpP mod 0%, TDP1 cell noCPT inconclusive, DRD3 antagonist 7 and IL-1B inflam inh -5.
Screening N#CC(c1ccccc1)C(CC(=O)c1ccccc1)c1ccccc1 (configuration not stated) returned DRD3 agonist 3, TDP1 cell CPT inconclusive, ClpP mod 0%, TDP1 cell noCPT inconclusive, DRD3 antagonist 38 and IL-1B inflam inh -6.
For COc1ccccc1NC(=O)c1cc(S(=O)(=O)NCc2ccccc2)ccc1F the results were DRD3 agonist -2, TDP1 cell CPT inconclusive, ClpP mod -2%, TDP1 cell noCPT inconclusive, DRD3 antagonist 9 and IL-1B inflam inh -1.
`Cc1ccc(NC(=O)Cn2c(=O)ccn(Cc3ccccc3)c2=O)cc1S(=O)(=O)N1CCOCC1` gave DRD3 agonist 4, TDP1 cell CPT 4%, ClpP mod -1%, TDP1 cell noCPT -1%, DRD3 antagonist 9 and IL-1B inflam inh 28.
`CC(=O)NC(c1ccccc1)c1nc(-c2ccc(C)c(C)c2)cs1` (configuration not stated) gave DRD3 agonist -6, TDP1 cell CPT 16µM*, ClpP mod 2%, TDP1 cell noCPT 18µM*, DRD3 antagonist 2 and IL-1B inflam inh inconclusive.
For CC1CCCCN1CCNC(=O)Cn1nc(-c2ccccc2)ccc1=O (configuration not stated) the results were DRD3 agonist -11, TDP1 cell CPT 0%, ClpP mod -19%, TDP1 cell noCPT 3%, DRD3 antagonist -98* and IL-1B inflam inh 0.
O=C(CCn1c(=O)c2cccn2c2cccnc21)N1CCN(c2ccccc2F)CC1 was read as DRD3 agonist 1, TDP1 cell CPT inconclusive, ClpP mod -15% and TDP1 cell noCPT 23µM*.
CC(OC(=O)C1CC1)C(=O)Nc1ncc(Cl)cc1Cl (configuration not stated) was read as DRD3 agonist 4, TDP1 cell CPT 0%, ClpP mod -2%, TDP1 cell noCPT 9%, DRD3 antagonist -26 and IL-1B inflam inh 16.
Cc1cc2nccc(C)c2cc1C was read as TDP1 cell CPT 3%, ClpP mod -12% and TDP1 cell noCPT -3%.
CC(=O)N1c2c(cc(Br)cc2S(=O)(=O)N2CCN(c3ccccc3)CC2)CC1C (configuration not stated) was read as DRD3 agonist -10, TDP1 cell CPT 23µM*, ClpP mod -3% and TDP1 cell noCPT 16µM*.
`COc1cccc(C2c3cc4c(cc3OC(C)(N3CCCC3)C2C)OCO4)c1O` (configuration not stated) gave DRD3 agonist -4, TDP1 cell CPT 13µM*, ClpP mod 2%, TDP1 cell noCPT 10µM*, DRD3 antagonist -9 and IL-1B inflam inh -66*.
